In the library only some 1.8% were active in any assay of this set; here they are far more common.
H9c2 protect = protects H9c2 cardiomyocytes from peroxide injury; H2O2 injury protection, ATPLite, 2 h; protection from H2O2 cell death, % at 20 µM; actives 0.63% (n = 360,000); AID 588492;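 active means compounds giving at least 50% protection of heart cells from peroxide-induced death in the single-dose screen, raw or plate-pattern-corrected value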;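 further: 0% = DMSO wells with peroxide and 100% = DMSO wells without peroxide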
GRK2 inh = inhibitors of human GRK2 displacing RNA aptamer. bead flow cytometry, FAM-aptamer displacement from GRK2. inhibition of aptamer binding, % at 10 µM. actives 0.59% (n = 330,000). AID 488847;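 active means inhibition of aptamer binding above 40%, roughly 3 SD of noise, on plates passing a quality check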;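 further: median bead fluorescence of bound FAM aptamer so fluorescent compounds give negative values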
Target sequence (P25098 whole entry, looked up): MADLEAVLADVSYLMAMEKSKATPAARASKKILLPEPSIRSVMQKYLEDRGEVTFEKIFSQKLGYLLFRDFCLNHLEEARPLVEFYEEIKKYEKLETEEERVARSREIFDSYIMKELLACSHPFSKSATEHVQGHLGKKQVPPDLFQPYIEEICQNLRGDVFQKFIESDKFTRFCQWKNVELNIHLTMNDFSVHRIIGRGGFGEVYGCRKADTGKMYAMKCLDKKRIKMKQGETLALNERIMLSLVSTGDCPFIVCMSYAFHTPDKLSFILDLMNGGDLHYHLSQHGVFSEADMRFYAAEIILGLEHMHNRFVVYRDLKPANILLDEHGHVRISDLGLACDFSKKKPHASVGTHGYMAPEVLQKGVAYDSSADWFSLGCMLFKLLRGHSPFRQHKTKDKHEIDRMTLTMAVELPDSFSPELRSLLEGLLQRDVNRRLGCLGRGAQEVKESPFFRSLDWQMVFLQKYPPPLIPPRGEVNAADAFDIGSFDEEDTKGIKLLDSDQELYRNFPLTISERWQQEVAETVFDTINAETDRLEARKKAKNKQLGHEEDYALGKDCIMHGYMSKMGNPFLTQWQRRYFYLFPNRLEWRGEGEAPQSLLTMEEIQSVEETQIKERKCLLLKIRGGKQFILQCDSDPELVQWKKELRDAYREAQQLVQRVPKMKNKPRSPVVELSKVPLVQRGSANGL
Neddylation inh = cullin neddylation inhibition. P61081+Q13564. inhibition, % at 25 µM. TR-FRET cullin neddylation, biochemical. actives 0.58% (n = 360,000); in the data active means inhibition above about 36%
HDAC3 inhib = blocks human histone deacetylase 3. O15379. recombinant HDAC3, fluorogenic peptide/trypsin coupled, fluorescence. inhibition, % at 8.3 µM. actives 0.15% (n = 320,000); in the data active means inhibition above about 26%, passing the limit was not always enough; inconclusive means no clear call, values can overlap the other calls
GRK2 inh confirm = confirmation of human GRK2 inhibitors displacing RNA aptamer; shares compounds with GRK2 inh; bead-bound GRK2, FAM-aptamer displacement, flow cytometry; aptamer displacement, % at 10 µM; actives 4% (n = 2,000);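 active means aptamer displacement above 40%, near three times the noise of non-fluorescent compounds, on plates passing quality checks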;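 further: negative values mostly reflect intrinsic compound fluorescence rather than true enhancement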
Aptamer quench = quenches fluorescent RNA aptamer, GRK2 hit artifact. shares compounds with GRK2 inh. Fluorescent RNA aptamer beads, quenching, flow cytometry; stronger effect = higher value. 110 tested, under 10 active. fluorescence change (kMESF span), kMESF (concentration not given with the values);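 active means compounds whose bead fluorescence drops by more than 37 kMESF across the dose range, marking them as dye quenchers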
Aptamer quench SP = quenches fluorescent RNA aptamer, GRK2 hit artifact; shares compounds with GRK2 inh; Carboxyfluorescein RNA aptamer on beads, flow cytometry quenching; stronger effect = lower value; fluorescence response (% of DMSO), % at 10 µM; 2,000 tested, under 10 active; AID 504580;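 active means compounds that quench the bead-bound fluorescent RNA probe, cutting fluorescence to under half of the solvent control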;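 further: counterscreen run without GRK2 so only probe quenching by compound is measured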
GRK2 CP2 = confirmation of human GRK2 inhibitors binding RNA aptamer site. shares compounds with GRK2 inh. bead-bound GRK2, FAM-aptamer displacement, flow cytometry. inhibition of aptamer binding, % at 10 µM. 360 tested, under 10 active;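 active means inhibition of aptamer binding above 40%, about triple the noise seen with nonglowing compounds, on plates passing quality control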;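 further: negative values mostly come from compounds that fluoresce themselves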
FAM quench CP2 = quenches fluorescent RNA aptamer, GRK2 hit artifact | shares compounds with GRK2 inh | carboxyfluorescein RNA aptamer beads, flow cytometry quenching; stronger effect = lower value | fluorescence response vs DMSO, % at 10 µM | 360 tested, under 10 active;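 active means response vs DMSO under 50%, meaning signal dropped by over half, treated as fluorescence quencher; inconclusive means no clear call, values can overlap the other calls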;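 further: labelled aptamer on streptavidin beads without GRK2 as a quench counter-screen; 100% = bead fluorescence of DMSO wells and lower means quenching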
FAM quench DR = counter-screen for GRK2 aptamer binding inhibitors: aptamer fluorescence quenching; Bead-bound FAM RNA aptamer fluorescence quenching, flow cytometry; stronger effect = lower value; shares compounds with GRK2 inh; fluorescence ratio to DMSO, % at 11.1 µM; AID 588496; 35 tested, under 10 active;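 active means compounds that dim the fluorescent label, raw bead signal shifting by over 33 units between lowest and highest dose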
Numbers without * were called inactive; u = inconclusive; x = no result given.

SMILES	H9c2 protect	GRK2 inh	Neddylation inh	HDAC3 inhib	GRK2 inh confirm	Aptamer quench SP	others
CCCn1nc(C(=O)NCC2COc3ccccc3O2)c2ccccc2c1=O (stereo not drawn)	4	0	-21	2	x	x
Cc1ccc(C)c(C(=O)CCC(=O)N2CCN(c3cccc(C(F)(F)F)c3)CC2)c1	-9	0	-22	8	x	x
CC(Oc1ccc([N+](=O)[O-])cc1Cl)C(=O)Nc1ccc(C(N)=O)cc1 (stereo not drawn)	-2	95*	-40	0	3	102
CCCCCC/C=C/c1ccc(OC)c([C@H]2[C@H]3C=CC[C@@H](C)[C@@H]3C(=O)N2Cc2ccccc2)c1	-2	1	14	-7	x	x
CC(C)C[C@H](N)c1nnc(S(=O)(=O)Cc2cccc(F)c2)o1	-23	0	-7	6	x	x
CC1=Nc2ccccc2N=C(NC(=O)/C=C/C(=O)O)C1c1ccccc1 (stereo not drawn)	-4	0	2	-1	x	x
CCC1CCCCN1Cc1nc2c(c(=O)n(C)c(=O)n2C)n1CC(C)C (stereo not drawn)	-7	0	6	-3	4	97
Cc1nn(Cc2c(F)c(F)c(F)c(F)c2F)c(C)c1NC(=O)c1ccc(COc2ccccc2Cl)o1	-15	2	-1	16	2	99
Cc1cccc(CCNC(=O)CCS(=O)(=O)c2ccc(Br)cc2)c1	13	1	-8	2	2	104	FAM quench DR=101
Cc1cccc(C)c1NC(=O)CSc1nc(N2CCOCC2)nc(N2CCOCC2)n1	-3	5	3	x	x	x
CCOC(=O)C1=C(CS(=O)(=O)c2ccccc2)NC(=O)NC1c1ccc(OC)c(OC)c1 (stereo not drawn)	1	40	-2	x	1	101
Cc1ccc(/C=N/NC(=O)CSc2nc3ccccc3s2)o1	-4	5	1	0	x	x
Cc1cc(OCC(=O)N(Cc2ccco2)c2c(N)n(Cc3ccccc3)c(=O)[nH]c2=O)ccc1Cl	-3	0	-8	5	2	106
O=C1c2ccc(Oc3ccc4c(c3)C(=O)N(CCCCO)C4=O)cc2C(=O)N1CCCCO	-4	0	-28	0	x	x
COc1cc(/C=N/Nc2ccc(C(=O)O)cc2)ccc1O	-10	41*	-3	-3	26	90
Cc1oc2c(c(C)cc3oc(=O)c(CC(=O)NCCCN4CCCC4=O)c(C)c32)c1C	3	6	x	-6	0	94
O=C1COc2ccc(C(=O)COC(=O)CCSc3ccc(Cl)cc3)cc2N1	-2	3	-50	-1	x	x
Cn1ccnc1C1CCCCN1Cc1nc(Cc2cccc(C(F)(F)F)c2)no1 (stereo not drawn)	-4	0	7	2	-1	101
C=CCn1c(SCC(=O)Nc2ncc(Cc3ccc(Br)cc3)s2)nnc1-c1ccncc1	-7	91*	-39	2	7	97
COCCN(C(=O)c1ccccc1Oc1ccccc1)c1c(N)n(CC(C)C)c(=O)[nH]c1=O	4	41*	-5	2	0	98
COc1ccc(C2CC(c3cccc(Cl)c3)=NN2c2ccc(S(N)(=O)=O)cc2)cc1 (stereo not drawn)	11	0	x	x	x	x
CC(=O)c1cccc(NC(=O)c2cc(-c3ccc(C)cc3)on2)c1	-2	2	-17	-4	-2	97
CC(OC(=O)[C@@H](NS(=O)(=O)c1ccccc1)C(C)C)C(=O)c1c(N)n(C)c(=O)n(C)c1=O (stereo partly drawn)	-4	x	-2	x	x	x
Cc1ccc(S(=O)(=O)Nc2cccc(-n3cnnn3)c2)cc1C	0	1	1	-3	x	x
Nn1c(C2CCC2)nc2cc(Cl)ccc2c1=O	4	0	0	-4	x	x
SMILES	H9c2 protect	GRK2 inh	Neddylation inh	HDAC3 inhib	GRK2 inh confirm	Aptamer quench SP	others
COc1ccc(CNC(=O)C2CC(C)=C(C)CC2C(=O)O)cc1OC (stereo not drawn)	3	0	4	11	x	x	GRK2 CP2=6;FAM quench CP2=98
COc1ccc(S(=O)(=O)N2CCN(Cc3ccc(Cl)cc3)CC2)cc1	-16	65*	-6	3	0	102
O=C(O)c1ccc(Nc2nc3ccccc3nc2NS(=O)(=O)c2cccs2)cc1	-1	94*	35	-25	-7	96
CCCCCC(=O)Nc1cccc(C2=NOC3(C2)C[C@@H](C(N)=O)N(C(=O)c2ccc(OC)cc2)C3)c1 (stereo partly drawn)	-2	65*	-25	-5	13	102	Aptamer quench=-125
O=CNc1c(Br)cc2c(c1Br)Cc1cc(Br)ccc1-2	2	x	-14	x	x	x
Cc1c(NC(=S)NC(=O)c2ccccc2)c(=O)n(-c2ccccc2)n1C	2	1	0	-2	x	x
CC1=C(C(=O)OCC2CCCCC2)C(c2ccc(O)cc2)NC(=O)N1 (stereo not drawn)	0	16	0	-3	-42	192
COc1cc(-c2cc(C(=O)Nc3ccncc3)c3ccccc3n2)cc(OC)c1OC	50	2	35	5	x	x
CN(CC(=O)NCCc1ccc(S(N)(=O)=O)cc1)S(=O)(=O)c1ccc(Br)s1	3	90*	7	10	2	98
COc1cc(OC)cc(C(=O)NCC(=O)OCC(=O)Nc2ccc(C)c(S(=O)(=O)N3CCOCC3)c2)c1	2	x	5	x	x	x
O=C(Nc1ccccc1N1CCOCC1)c1cc(=O)[nH]c2ccccc12	0	82*	-13	3	6	99
C=CCNC(=O)c1onc(CSc2ccc(F)c(F)c2)c1C(=O)NCC=C	-4	53*	-20	3	-2	105
CCOC(=O)CC(NS(=O)(=O)c1ccc2[nH]cc(C(=O)O)c(=O)c2c1)c1ccc(OCC)c(OC)c1 (stereo not drawn)	8	89*	6	2	70*	100	Aptamer quench=-122
CC(C)C(=O)N1CCCC1(C)C(=O)Nc1ccc2c(c1)OCO2 (stereo not drawn)	-6	x	-4	x	x	x
COc1ccc(C)cc1N(CC(=O)NCCSCc1ccco1)S(=O)(=O)c1ccc(C)cc1	6	0	0	2	x	x
COc1ccc(C(=O)Nc2nc(OCC(F)(F)F)cnc2/C=C\c2ccccc2)c(OC)c1	-2	x	32	x	x	x
O=C(N/N=C/c1ccc(Br)s1)c1ccc([N+](=O)[O-])cc1	13	78*	0	0	-26	99
O=C1OCc2ccc(NC(=O)c3sccc3Cl)cc21	-5	73*	2	1	-1	101
COc1ccc(-c2ccc3c(c2)S(=O)(=O)c2cccc(C(=O)N4CCN(C5CCCCC5)CC4)c2C3=O)cc1OC	35	1	-7	5	x	x
O=C(CCCN1C(=O)/C(=C\c2ccco2)SC1=S)Nc1ccc(O)cc1C(=O)O	-2	45*	-12	-4	-18	93
Cc1ccc2nc(NCc3ccccc3)c(C=NCc3ccccc3)c(=O)n2c1	-4	0	18	1	x	x

Screens from PubChem.
